Activity calls are given as the source filed them.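 The calls were made as follows, unless noted: active = normalized viability below 100% at a tested concentration; inactive = the rest.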

The text below walks through data of PubChem BioAssay.

A short description of assay [1]: stimulators of nuclear beta-catenin in C2C12, primary screen, imaging, WNT3A-conditioned medium, mouse C2C12, NPC library (AID 1117326; in the data active = nuclear beta-catenin stimulation mostly above about 4.2%, no sharp cut-off; inactive = mostly below about 10%). The conditions noted are these: stronger effect = higher value.
Assay [2] is described as follows: stimulators of insulin release from INS-1E, primary screen, cell-based, 5 mM glucose, NPC library (AID 1117329;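 active = compound raises insulin release from rat beta cells at 5 mM glucose, no numeric limit stated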). The conditions noted are these: rat INS-1E insulin secretion, at 10 µM, stronger effect = higher value.
Assay [3] is described as follows: growth inhibition of GSK3B-pretreated HCT116 cells – cell-based, CellTiter-Glo, 0.2 to 20 µM (AID 1117336;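 active = compounds lowering colon cancer cell viability after pretreatment blocking the GSK3B kinase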). The conditions noted are these: HCT116 viability after GSK3B inhibitor, at 20 µM, stronger effect = higher value.
The nature of assay [4]: inhibition of endothelial tube formation, primary screen, imaging, VEGF stimulated, CD31 staining, tube area, NPC library (AID 1117340;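 active = compound that reduces growth-factor-driven endothelial tube area in a mixed cell culture, no cutoff stated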). The conditions noted are these: VEGF-stimulated ADSC/ECFC co-culture, at 10 µM, stronger effect = higher value.
Assay [5] is described as follows: glucagon-like peptide 1 release enhancers, primary assay, NCI-H716 cell line, NPC library (AID 1117341;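 active = compound raises GLP1 secretion from the human gut endocrine cells, with no numeric limit stated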). The conditions noted are these: NCI-H716 cells, at 10 µM, stronger effect = higher value.
Assay [6] can be described thus: HCT116 colon cancer cell growth inhibition, primary screen, CellTiter-Glo luminescence, NPC library (AID 1117342;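 active = compounds that lower survival of HCT116 colon cancer cells in the luminescence readout, no numeric limit stated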). The conditions noted are these: at 20 µM (top of the series). In general terms: Cellular ATP, detected with luciferase, serves as a proxy for viable cell number.
A short description of assay [7]: CellTiter-Glo luminescent readout of SW480 viability loss, NPC library primary (AID 1117343;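 active = compounds that lower viability of the colon cancer cells in the luminescence readout, with no numeric limit stated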). The conditions noted are these: CellTiter-Glo luminescence; at 20 µM (top of the series) unless noted.
A short description of assay [8]: decreased DLD-1 cellular survival, CellTiter-Glo luminescent readout, NPC compound collection, primary HTS (AID 1117346;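 active = compounds that lower survival of DLD-1 colon cancer cells in the luminescence readout, no cutoff given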). The conditions noted are these: DLD-1 viability, CellTiter-Glo luminescence; at 20 µM (top of the series).
Assay [9] in a line: survival rescue of mitochondrial mutant cells in low glucose, primary screen, MELAS cybrids, Rieske KO mouse fibroblasts, CellTiter-Glo (AID 1508586;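 active = mean z-score across replicates of 1.96 or higher in either the MELAS or the Rieske mutant cell line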;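 also: z relative to plate mean and SD of compound and empty wells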).
Assay [10] is described as follows: ovarian cancer cell viability with rucaparib, profiling panel, oncology-focused library, rucaparib conditional (AID 1508598). The conditions noted are these: patient-derived ovarian cancer cells, CellTiter-Glo viability, 144 h, stronger effect = lower value.
For assay [11], the target named is NAD(+) hydrolase SARM1 (Homo sapiens) (UniProt Q6SZW1). The assay can be described thus: SARM1 TIR NADase inhibitors, cell lysate, NAD-Glo luminescence (AID 1508614;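 active = compound whose remaining NAD level is above about 45 nM, limit read from the data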;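 also: higher remaining NAD means stronger inhibition of SARM1 NADase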). The conditions noted are these: SAM-TIR HEK293T lysate NADase, at 1 µM, stronger effect = higher value.
NAD(+) hydrolase SARM1 (Homo sapiens), sequence (Q6SZW1 whole entry, looked up): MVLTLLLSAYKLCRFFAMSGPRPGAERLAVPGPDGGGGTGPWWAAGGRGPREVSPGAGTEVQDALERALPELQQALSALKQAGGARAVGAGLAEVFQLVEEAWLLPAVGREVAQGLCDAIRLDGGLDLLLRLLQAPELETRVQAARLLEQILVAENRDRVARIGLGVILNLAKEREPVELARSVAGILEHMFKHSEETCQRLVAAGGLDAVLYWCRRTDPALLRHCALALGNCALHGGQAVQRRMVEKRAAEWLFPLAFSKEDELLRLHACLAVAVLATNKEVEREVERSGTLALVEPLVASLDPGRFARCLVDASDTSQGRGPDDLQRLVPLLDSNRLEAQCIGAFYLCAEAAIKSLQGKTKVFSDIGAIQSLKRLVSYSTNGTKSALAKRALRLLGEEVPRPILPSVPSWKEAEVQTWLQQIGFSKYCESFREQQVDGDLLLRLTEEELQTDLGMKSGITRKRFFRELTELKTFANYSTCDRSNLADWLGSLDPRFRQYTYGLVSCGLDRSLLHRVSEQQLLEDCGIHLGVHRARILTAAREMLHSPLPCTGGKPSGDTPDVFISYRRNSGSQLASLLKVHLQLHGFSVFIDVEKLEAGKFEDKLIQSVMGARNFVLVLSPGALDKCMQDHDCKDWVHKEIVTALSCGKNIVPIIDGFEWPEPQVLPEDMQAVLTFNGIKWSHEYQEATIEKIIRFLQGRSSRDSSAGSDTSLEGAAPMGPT
[12] abbreviates: MELAS cybrid survival, CellTiter-Glo 48 h, stronger effect = higher value.
Setting [13] is: Rieske KO mouse fibroblast survival, CellTiter-Glo 72 h.

On to `CC(CN(C)C)C(C)(O)Cc1ccc(Cl)cc1` (stereo not drawn), for which the nuclear beta-catenin stimulation was -2% (inactive) in assay [1] (at 10 µM) and -0.8% in assay [1] (stimulation, at 2 µM). For the same compound, the insulin secretion stimulation in assay [2] is 7.5% (inactive). In addition, the viability decrease in [3] was -15% (inactive). In addition, in assay [4], the tube area decrease was 7.9% (inactive). Further, the GLP1 secretion stimulation in assay [5] is -2% (inactive). Also, the inhibition of viability in [6] was 17.4% (inactive). The viability decrease (inhibition) in assay [7] is -0.8% (inactive); in [8] it was -9.1% (inactive). Besides, the values for the z-score in assay [9] (setting [12]) and in [9] (setting [13]) were 0.453 (inactive) and -0.0123, respectively.
`CN1CC[C@H](c2c(O)cc(O)c3c(=O)cc(-c4ccccc4Cl)oc23)[C@H](O)C1`: the nuclear beta-catenin stimulation in assay [1] (at 10 µM) was 72.1% (active); in [1] (stimulation, at 2 µM) it was 76.1%. Also, the insulin secretion stimulation in assay [2] is 2.75% (inactive). In assay [3], the viability decrease is 73.7% (active). Also, the tube area decrease in assay [4] was 110% (active). In addition, in [5], the GLP1 secretion stimulation is 6.7% (inactive). Moreover, the inhibition of viability in [6] is 54.4% (active). Besides, the viability decrease (inhibition) in assay [7] is 62.3% (active); in assay [8] it was 78.5% (active). Moreover, the viability in assay [10] (at 0.000305 µM, OCI-C5x cells, with rucaparib 10 µM, 100% = cells with rucaparib alone) is 109% (inactive); in assay [10] (at 0.000305 µM, OCI-C5x cells, without rucaparib) it was 112% (inactive); in assay [10] (at 0.000305 µM, OCI-P5x cells, with rucaparib 20 µM, 100% = cells with rucaparib alone) it was 56.8% (active); in [10] (at 0.000305 µM, OCI-P5x cells, without rucaparib), 15.2% (active); in assay [10] (at 0.00122 µM, OCI-C5x cells, with rucaparib 10 µM, 100% = cells with rucaparib alone), 93.2% (active); in [10] (at 0.00122 µM, OCI-C5x cells, without rucaparib), 107% (inactive). Besides, the viability in assay [10] (at 0.00122 µM, OCI-P5x cells, with rucaparib 20 µM, 100% = cells with rucaparib alone) is 62% (active); in [10] (at 0.00122 µM, OCI-P5x cells, without rucaparib), 15.8% (active); in assay [10] (at 0.00488 µM, OCI-C5x cells, with rucaparib 10 µM, 100% = cells with rucaparib alone), 92.5% (active); in assay [10] (at 0.00488 µM, OCI-C5x cells, without rucaparib), 109% (inactive); in assay [10] (at 0.00488 µM, OCI-P5x cells, with rucaparib 20 µM, 100% = cells with rucaparib alone) it was 97.7% (active); in assay [10] (at 0.00488 µM, OCI-P5x cells, without rucaparib), 103% (inactive). The viability is 66% (active) in assay [10] (at 0.0195 µM, OCI-C5x cells, with rucaparib 10 µM, 100% = cells with rucaparib alone); 80% (active) in assay [10] (at 0.0195 µM, OCI-C5x cells, without rucaparib); 67.9% (active) in [10] (at 0.0195 µM, OCI-P5x cells, with rucaparib 20 µM, 100% = cells with rucaparib alone); 70.9% (active) in assay [10] (at 0.0195 µM, OCI-P5x cells, without rucaparib); 28.7% (active) in [10] (at 0.0781 µM, OCI-C5x cells, with rucaparib 10 µM, 100% = cells with rucaparib alone); 22.9% (active) in assay [10] (at 0.0781 µM, OCI-C5x cells, without rucaparib). In addition, the viability is 35.2% (active) in assay [10] (at 0.0781 µM, OCI-P5x cells, with rucaparib 20 µM, 100% = cells with rucaparib alone); 23.5% (active) in assay [10] (at 0.0781 µM, OCI-P5x cells, without rucaparib); 12% (active) in [10] (at 0.313 µM, OCI-C5x cells, with rucaparib 10 µM, 100% = cells with rucaparib alone); 10.8% (active) in [10] (at 0.313 µM, OCI-C5x cells, without rucaparib); 21% (active) in assay [10] (at 0.313 µM, OCI-P5x cells, with rucaparib 20 µM, 100% = cells with rucaparib alone); 12.5% (active) in assay [10] (at 0.313 µM, OCI-P5x cells, without rucaparib). The viability was 10.1% (active) in assay [10] (at 1.25 µM, OCI-C5x cells, with rucaparib 10 µM, 100% = cells with rucaparib alone); 10.5% (active) in assay [10] (at 1.25 µM, OCI-C5x cells, without rucaparib); 16.2% (active) in [10] (at 1.25 µM, OCI-P5x cells, with rucaparib 20 µM, 100% = cells with rucaparib alone); 13.2% (active) in [10] (at 1.25 µM, OCI-P5x cells, without rucaparib); 13.5% (active) in assay [10] (at 5 µM, OCI-C5x cells, with rucaparib 10 µM, 100% = cells with rucaparib alone); 11.4% (active) in assay [10] (at 5 µM, OCI-C5x cells, without rucaparib). In addition, the viability is 14.2% (active) in [10] (at 5 µM, OCI-P5x cells, with rucaparib 20 µM, 100% = cells with rucaparib alone) and 10.5% (active) in assay [10] (at 5 µM, OCI-P5x cells, without rucaparib).
With `Cc1nc2ccccc2n1Cc1ccc(Cl)cc1`, the nuclear beta-catenin stimulation is 1.3% (inactive) in assay [1] (at 10 µM) and 1.1% in [1] (stimulation, at 2 µM). The insulin secretion stimulation in [2] was -3.2% (inactive). Further, the viability decrease in [3] is 52.8% (active). Further, the tube area decrease in assay [4] is 62% (active). In addition, the GLP1 secretion stimulation in [5] was -1.7% (inactive). For the same compound, the inhibition of viability in [6] was 45.2% (inactive). For the same compound, the viability decrease (inhibition) in assay [7] is 74% (active); in assay [8], 40.1% (inactive). For the same compound, the remaining NAD in assay [11] is 10 nM (inactive).
With `C[N+](C)(C)CC(O)CC(=O)[O-]` (stereo not drawn), the nuclear beta-catenin stimulation in [1] (at 10 µM) was 6.3% (inactive); in assay [1] (stimulation, at 2 µM) it was 2.6%. Besides, the insulin secretion stimulation in assay [2] was 3.9% (inactive). Moreover, the viability decrease in assay [3] is 17.4% (inactive). Moreover, in assay [4], the tube area decrease is 0.3% (inactive). The GLP1 secretion stimulation in [5] was -1.8% (inactive). Besides, the inhibition of viability in assay [6] is -0.3% (inactive). The viability decrease (inhibition) in assay [7] was -12.1% (inactive); in assay [8], 1.7% (inactive). Also, in [11], the remaining NAD is 10 nM (inactive).
In the case of `Cn1c(=O)c2c(ncn2CC(=O)O)n(C)c1=O`, the nuclear beta-catenin stimulation is -0.1% (inactive) in assay [1] (at 10 µM) and -1% in assay [1] (stimulation, at 2 µM). For the same compound, the insulin secretion stimulation in assay [2] was 0.95% (inactive). Also, the viability decrease in [3] is 20.3% (inactive). In addition, the tube area decrease in assay [4] is -15.7% (inactive). In assay [5], the GLP1 secretion stimulation is -0.7% (inactive). Further, the inhibition of viability in assay [6] was 12.3% (inactive). Further, the viability decrease (inhibition) is 0.4% (inactive) in assay [7] and -5.4% (inactive) in [8]. Further, the z-score in assay [9] (setting [12]) was 0.592 (inactive); in assay [9] (setting [13]), 0.00475.

As usually defined, the viability is a read-out of living cells in per cent, often relative to untreated cells.
